The results in this text go back to PubChem BioAssay (Tox21).

Values joined by “and” are separate entries in the source; they are usually repeats but may differ in a detail not shown here. Equal entries are not always repeated. Records with an inconclusive call do not appear. Where a call stands in place of a potency, no number is given. Active and inactive are the calls of the source. Calls follow the shape of the dose curve; as a rule, active = well fitted cell-killing curve with a large enough effect in the repeat runs; inconclusive = weak or mixed curves, or effect the other way; inactive = flat fitted curve, though single readings scatter.
Potency is read from the fitted curve at half-maximal effect.

The nature of the assay: qHTS assay to identify small molecule antagonists of the androgen receptor (AR) signaling pathway using the MDA cell line in the presence of 0.5 nM R1881 - cell viability counter screen (AID 1259242). Also: nearly all actives have a fitted effect of over 45% in size. The following applies: MDA-kb2 viability, CellTiter-Fluor protease fluorescence, 16 h; series mostly up to 92.4 µM. From the text: U.S. Tox21 Program National Center for Advancing Translational Sciences [NCATS] NIH Chemical Genomics Center [NCGC] U.S. Environmental Protection Agency [EPA] National Institutes of Environmental Health Sciences [NIEHS] National Toxicology Program [NTP] U.S. Food and Drug Administration [FDA] Tox21 Assay Overview: Androgen receptor (AR) is an important member of the nuclear receptor family. Its signaling plays a critical role in AR-dependent prostate cancer and other androgen related diseases. Considerable attention has been given in the past decades to develop methods to study and screen for the environmental chemicals that have the potential to interfere with metabolic homeostasis, reproduction, developmental and behavioral functions. Therefore AR binding assay for screening androgen antagonists can be used to identify potential endocrine disruptors. MDA-kb2 cells (from ATCC, deposited by Wilson et al.) were used to screen for AR inhibitors against Tox21 compound libraries. These cells are human breast carcinoma cells that were stably transfected with a luciferase reporter gene under control of the MMTV promoter that contains response elements for both androgen receptor (AR) and glucocorticoid receptor (GR). The current screening for identification of AR inhibitors against Tox21 libraries used lower concentration of (0.5 nM) R1881 as a stimulator. The cytotoxicity of the Tox21 compound libraries against MDA-kb2 cell line was tested by measuring live-cell protease activity using CellTiter-Fluor assay in the same wells.
Tox21 Assay Protocol Summary: MDA-kb2 cells (cells cultured without CO2) were dispensed at 3,000 cells/well in 4 uL of culture medium into white wall/solid-bottom 1536-well plates (Corning Life Sciences, Corning, NY) using a Multidrop Combi (ThermoFisher Scientific, Waltham, MA) dispenser. After the assay plates were incubated at a 37C and 0% CO2 for 5 hr, 23 nL of compounds dissolved in DMSO, positive controls or DMSO only was transferred to the assay plate by a Pintool station (Kalypsys, San Diego, CA). The transfer of compounds was followed by the addition of 1 uL of 0.5 nM (final concentration) agonist (R1881)/culture medium using a Flying Reagent Dispenser (FRD, Aurora Discovery, San Diego, CA). The plates were incubated at 37C and 0% CO2 for 16 hr. For cytotoxicity assay, 1 uL of CellTiter-Fluor reagent (Promega Corporation, Madison, WI) was added to each well using the FRD and after 30 min incubation at 37C and 0% CO2, The fluorescence intensity was measured using ViewLux plate reader (PerkinElmer, Shelton, CT).
For orientation: Quantitative high-throughput screening tests each substance at several concentrations.
Turning to `c1ccc2c(c1)Cc1ccccc1-2`, the Potency result is “inactive”.
In the case of `C[Si]1(C)O[Si](C)(C)O[Si](C)(C)O[Si](C)(C)O1`, the Potency result is “inactive”.
For `O=C1CCCC1`, the Potency result is “inactive”.
Turning to `CC(=O)CCC=C(C)C`, the Potency entry is “inactive”.
In the case of `O=C(O)c1ccccc1C(=O)O` it was “inactive”; in that of `CNC(=O)Oc1ccc2c(c1)[C@]1(C)CCN(C)[C@@H]1N2C`, “inactive”.
For the compound `CC1(C)CC(N)CC(C)(CN)C1` (stereo not given), the Potency result is “inactive”.
With `CC(=O)OCc1ccccc1`, the Potency entry is “inactive”.
In the case of `CN/C(=C\[N+](=O)[O-])NCCSCc1csc(CN(C)C)n1` it was “inactive”.
In the case of `c1ccc(Oc2ccccc2)cc1` it was “inactive”.
For `O=C(O)Cn1c(=O)n(Cc2ccc(Br)cc2F)c(=O)c2ccc(Cl)cc21`, the Potency result is “inactive”.
As for `CC(=O)OCc1ccco1`, the Potency entry was “inactive”.
As for `CC(O)CC(C)(C)O` (stereo not given), the Potency result is “inactive”.
As to `O=C(OCC1CCC2OC2C1)C1CCC2OC2C1` (stereo not given), the Potency result was “inactive”.
`CCOC(=O)c1ccc(N)cc1`: the Potency result is “inactive”.
In the case of `COc1ccc(OC)cc1` it was “inactive”; in that of `Cc1ccc([N+](=O)[O-])cc1S(=O)(=O)O`, “inactive”; in that of `CC1(C)OC[C@@H]2O[C@@]3(C(=O)O)OC(C)(C)O[C@H]3[C@@H]2O1`, “inactive”.
To `CC(C)c1cccc(C(C)C)c1` belongs “inactive”; to `O=C1c2ccccc2CCc2ccccc21`, “inactive”; to `O=c1[nH]cnc2[nH]ncc12`, “inactive”.
Take `O=C1C(c2[nH]c3ccccc3c2O)=Nc2ccccc21`: the Potency entry was “inactive”.
Regarding `CCCCCCO`, the Potency entry was “inactive”.
With `Cc1ccc(C(C)C)c(O)c1`, the Potency result was “inactive”.
Consider `CC(=O)CC(C)(C)O`, for which the Potency entry is “inactive”.
Regarding `N#Cc1ccccc1`, the Potency entry was “inactive”.
Take `CCCCCCCCCCCCCCCC(=O)OC(C)C`: the Potency entry is “inactive”.
For the compound `C=CC[N+](C)(C)CC=C`, the Potency entry was “inactive”.
Consider `O=C(O)c1ccc(C(=O)O)c(C(=O)O)c1`, for which the Potency entry was “inactive”.
`O=S(=O)(O)c1ccc(N=Nc2c(O)ccc3cc(S(=O)(=O)O)ccc23)cc1`: the Potency was 54.7 µM (active) and 27.3 µM (active).
For the compound `CCCOC(=O)c1ccccc1`, the Potency entry is “inactive”.
In the case of `COc1ccc(N)c(C)c1` it was “inactive”; in that of `CC(C)OP(=O)(CP(=O)(OC(C)C)OC(C)C)OC(C)C`, “inactive”.
Consider `C=CC(C)CCCC(C)(C)O` (stereo not given), for which the Potency result was “inactive”.
To `CC(C)(C)c1cc(Cc2cc(C(C)(C)C)c(O)c(C(C)(C)C)c2)cc(C(C)(C)C)c1O` belongs “inactive”.
On to `O=S(=O)(O)c1ccccc1`, for which the Potency entry was “inactive”.
`CCCCOC(=O)c1ccc(N)cc1`: the Potency entry is “inactive”.
Consider `Clc1ccccn1`, for which the Potency entry was “inactive”.
As for `C[C@]12CC[C@@H]3c4ccc(O)cc4CC[C@H]3[C@@H]1C[C@@H](O)[C@@H]2O`, the Potency entry was “inactive”.
`O=[N+]([O-])c1ccc2nc[nH]c2c1`: the Potency result is “inactive”.
